This passage reports Potency results from PubChem BioAssay (NCATS).

Test [1] in a line: qHTS of pediatric cancer cell lines to identify multiple opportunities for drug repurposing: Primary screen for SJ-GBM2 cells (AID 1347091). Note: potency is the fitted concentration of half-maximal effect. A digest of the protocol:
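Cell viability, CellTiter-Glo luminescence; 500-1,000 cells/well, 8- or 11-point titration, 48 h compound exposure at 37 degrees C, 5% CO2. Controls: DMSO neutral, bortezomib 2.3 µM final as positive.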
(qHTS replaces the single test concentration by a dilution series.)

Test [2] in a line: qHTS of pediatric cancer cell lines to identify multiple opportunities for drug repurposing: Primary screen for A673 cells (AID 1347092). Note: nearly all actives have a fitted effect of over 45% in size. A digest of the protocol:
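Cell viability of A673 measured by CellTiter-Glo ATP luminescence after 48 hours compound exposure. Dilution series spanned 0.78 nM to 46 µM (MIPE, 11-point) or 0.59 nM to 46 µM (NPC, 8-point); bortezomib 2.3 uM positive control.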

Test [3] in a line: qHTS of pediatric cancer cell lines to identify multiple opportunities for drug repurposing: Primary screen for SK-N-MC cells (AID 1347093). Note: potency is the fitted concentration of half-maximal effect. Put shortly:
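Metabolically active cells were quantified by ATP-dependent luminescence (CellTiter-Glo, 15 min at room temperature) following 48 h treatment. Cells had been plated at 500-1,000 per well and settled for 5 h beforehand.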

Test [4] can be described thus: qHTS of pediatric cancer cell lines to identify multiple opportunities for drug repurposing: Primary screen for BT-37 cells (AID 1347094). Note: potency is the fitted concentration of half-maximal effect. Put shortly:
(§1)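 ATP-based luminescence (CellTiter-Glo) quantifies viability after a 48-hour exposure. Compounds are dosed across 8 or 11 final concentrations; DMSO and 2.3 µM bortezomib serve as controls.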

The nature of test [5]: qHTS of pediatric cancer cell lines to identify multiple opportunities for drug repurposing: Primary screen for NB-EBc1 cells (AID 1347095). Note: potency is the fitted concentration of half-maximal effect. A digest of the protocol:
as §1

Test [6] in a line: qHTS of pediatric cancer cell lines to identify multiple opportunities for drug repurposing: Primary screen for U-2 OS cells (AID 1347096). Note: nearly all actives have a fitted effect of over 50% in size. Note: potency is the fitted concentration of half-maximal effect. Put shortly: (§2)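 Cells (500-1,000/well) rested 5 h, then received compounds for 48 h; metabolically active cells were measured by CellTiter-Glo luminescence. Final concentrations spanned up to 46 µM (MIPE, 11-point) or 0.59 nM-46 µM (NPC, 8-point) in primary screens, 11-point in follow-ups.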

Test [7] is described as follows: qHTS of pediatric cancer cell lines to identify multiple opportunities for drug repurposing: Primary screen for Saos-2 cells (AID 1347097). Note: nearly all actives have a fitted effect of over 40% in size. Note: potency is the fitted concentration of half-maximal effect. A digest of the protocol:
as §1

The nature of test [8]: qHTS of pediatric cancer cell lines to identify multiple opportunities for drug repurposing: Primary screen for SK-N-SH cells (AID 1347098). Note: nearly all actives have a fitted effect of over 65% in size. Note: potency is the fitted concentration of half-maximal effect. A digest of the protocol:
as §2

A short description of test [9]: qHTS of pediatric cancer cell lines to identify multiple opportunities for drug repurposing: Primary screen for NB1643 cells (AID 1347099). Note: nearly all actives have a fitted effect of over 50% in size. Note: potency is the fitted concentration of half-maximal effect. Put shortly: as §1
A short description of test [10]: qHTS of pediatric cancer cell lines to identify multiple opportunities for drug repurposing: Primary screen for LAN-5 cells (AID 1347100). Note: potency is the fitted concentration of half-maximal effect. Put shortly: as §2
Test [11] is described as follows: qHTS of pediatric cancer cell lines to identify multiple opportunities for drug repurposing: Primary screen for BT-12 cells (AID 1347101). Note: nearly all actives have a fitted effect of over 25% in size. Note: potency is the fitted concentration of half-maximal effect. A digest of the protocol:
as §2

The nature of test [12]: qHTS of pediatric cancer cell lines to identify multiple opportunities for drug repurposing: Primary screen for Rh18 cells (AID 1347102). Note: nearly all actives have a fitted effect of over 65% in size. Note: potency is the fitted concentration of half-maximal effect. A digest of the protocol: as §2
A short description of test [13]: qHTS of pediatric cancer cell lines to identify multiple opportunities for drug repurposing: Primary screen for OHS-50 cells (AID 1347103). Note: nearly all actives have a fitted effect of over 40% in size. Note: potency is the fitted concentration of half-maximal effect. A digest of the protocol: as §2
Test [14] is described as follows: qHTS of pediatric cancer cell lines to identify multiple opportunities for drug repurposing: Primary screen for RD cells (AID 1347104). Note: nearly all actives have a fitted effect of over 55% in size. Note: potency is the fitted concentration of half-maximal effect. A digest of the protocol: as §1
A short description of test [15]: qHTS of pediatric cancer cell lines to identify multiple opportunities for drug repurposing: Primary screen for MG 63 (6-TG R) cells (AID 1347105). Note: nearly all actives have a fitted effect of over 50% in size. Note: potency is the fitted concentration of half-maximal effect. A digest of the protocol: as §1
The nature of test [16]: qHTS of pediatric cancer cell lines to identify multiple opportunities for drug repurposing: Primary screen for control Hh wild type fibroblast cells (AID 1347106).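 Note: series mostly up to about 46 µM; a drop in luminescence marks cytotoxicity and a rise apparent proliferation; nearly all actives have a fitted effect of over 55% in size.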 Put shortly:
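Cells (500-1,000/well) in growth media were settled 5 h at 37 degrees C, then given compounds for 48 h. Viability was read as CellTiter-Glo luminescence. Primary runs used MIPE at 11 points (0.78 nM-46 µM) and NPC at 8 points (0.59 nM-46 µM); follow-ups used 11 points.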

A short description of test [17]: qHTS of pediatric cancer cell lines to identify multiple opportunities for drug repurposing: Primary screen for Rh30 cells (AID 1347107). Note: series mostly up to about 46 µM; nearly all actives have a fitted effect of over 75% in size. Put shortly:
as §2

Test [18] in a line: qHTS of pediatric cancer cell lines to identify multiple opportunities for drug repurposing: Primary screen for Rh41 cells (AID 1347108). Note: nearly all actives have a fitted effect of over 70% in size. Note: potency is the fitted concentration of half-maximal effect. Put shortly:
as §1

Test [19] can be described thus: qHTS of pediatric cancer cell lines to identify multiple opportunities for drug repurposing: Confirmatory screen for NB1643 cells (AID 1347109). Note: nearly all actives have a fitted effect of over 45% in size. Note: potency is the fitted concentration of half-maximal effect. A digest of the protocol:
as §2

Test [20] is described as follows: qHTS of pediatric cancer cell lines to identify multiple opportunities for drug repurposing: Confirmatory screen for SK-N-MC cells (AID 1347111).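 Note: potency is the fitted concentration of half-maximal effect; cells exposed to compound for 48 h before the readout; nearly all actives have a fitted effect of over 70% in size.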 Put shortly: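 Seed 500-1,000 cells/well; rest 5 h at 37 degrees C. Pin-transfer compounds, 11-point titration. Incubate 48 h. Add CellTiter-Glo, 15 min RT, read luminescence.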

Molecules are shown by their SMILES. Several values for one entry are separate records, joined by “and”; a condition that tells them apart may be missing. Equal values may be shown once. Records with an inconclusive call do not appear. Unmarked numbers belong to inactive results. Activity calls are given as the source filed them. Calls come from the whole dose curve; as a rule, active = well fitted curve in the direction sought with a large enough effect; inconclusive = small, poorly fitted or top-dose-only effect, or another doubt; inactive = no such curve, though single readings can be large; an effect the other way counts as inactive or inconclusive. Peptide text beside a SMILES is read from it.

Turning to `CCC1=C(C)CN(C(=O)NCCc2ccc(S(=O)(=O)NC(=O)NC3CCC(C)CC3)cc2)C1=O` (configuration not stated), the Potency result in test [1], in test [2], in [3], in [4], in test [5] and in [6] was “inactive” throughout. The Potency entry in [7], in [8], in test [9], in test [10], in [11] and in test [12] was “inactive” throughout. Besides, the Potency entry in test [13], in [14], in [15], in test [16], in test [17] and in test [18] was “inactive” each time.

As for `CN1C(C(=O)Nc2ccccn2)=C(O)c2sccc2S1(=O)=O`, the Potency result in test [1], in [2], in test [3], in test [4], in test [5] and in [6] was “inactive” each time. The Potency result in test [7], in [8], in [9], in test [10], in test [11] and in test [12] was “inactive” throughout. Moreover, the Potency result in [13], in [14], in test [15], in test [16], in test [17] and in [18] was “inactive” each time.

Take `CCCCC(CC)COC(=O)C(C#N)=C(c1ccccc1)c1ccccc1` (configuration not stated): the Potency result in test [1], in test [2], in test [4], in [5], in test [6] and in [7] was “inactive” in each case. The Potency entry in test [12], in [15], in test [16] and in [17] was “inactive” each time. Also, the Potency in test [3] was 16.8 µM (active) and 7.43 µM (active); in test [13], 13.8 µM (active) and 24.3 µM (active).

Consider `CC(C)[C@H](N)C(=O)OCCOCn1cnc2c(=O)[nH]c(N)nc21`, for which the Potency entry in test [1], in [3], in [4], in test [5], in test [6] and in test [7] was “inactive” in each case. Besides, the Potency entry in [8], in test [9], in [10], in test [11], in test [12] and in [13] was “inactive” each time. Moreover, the Potency entry in test [14], in test [15], in test [16], in [17] and in test [18] was “inactive” throughout.

As for `O=c1c(O)c(-c2ccc(O)cc2O)oc2cc(O)cc(O)c12`, the Potency result in test [1], in test [3], in [4], in [5], in test [6] and in test [8] was “inactive” each time. Moreover, the Potency result in test [9], in [10], in test [11], in test [12], in test [13] and in test [14] was “inactive” in each case. For the same molecule, the Potency result in test [15], in [16] and in [17] was “inactive” each time.

With `O=P(O)(O)C(O)(Cn1ccnc1)P(=O)(O)O`, the Potency result in [1], in test [3], in test [4], in test [5], in [6] and in [7] was “inactive” in each case. In addition, the Potency entry in [8], in test [9], in test [10], in test [11], in test [12] and in test [13] was “inactive” each time. Besides, the Potency entry in test [14], in test [15], in test [16], in test [17] and in test [18] was “inactive” in each case.

For the molecule `COc1ccccc1N1CCN(CCN(C(=O)C2CCCCC2)c2ccccn2)CC1`, the Potency result in test [1], in test [3], in test [4], in [6], in test [7] and in [8] was “inactive” each time. Moreover, the Potency entry in [10], in test [12], in test [13], in test [14], in [15] and in [16] was “inactive” each time. The Potency entry in [17] and in test [18] was “inactive” each time. Further, in test [5], the Potency is 6.62 µM (active).

With `COc1cc(Nc2c(C#N)cnc3cc(OCCCN4CCN(C)CC4)c(OC)cc23)c(Cl)cc1Cl`, the Potency in test [1] is 23.7 µM (active); in test [3], 2.11 µM (active) and 1.87 µM (active); in test [4], 17.4 µM (active); in test [6] it was 21.1 µM (active); in [7], 8.33 µM (active); in [8], 6.12 µM (active). Moreover, the Potency is 27.6 µM (active) in test [11]; 19.5 µM (active) and 2.17 µM (active) in test [13]; 15 µM (active) and 14.8 µM (active) in test [14]. Besides, the Potency entry in test [5] and in test [16] was “inactive” each time.

`C[C@]12CCC(=O)C=C1CC[C@@H]1[C@H]2[C@@H](O)C[C@@]2(C)[C@H]1CC[C@]2(O)C(=O)CO`: the Potency entry in test [1], in test [3], in test [4], in test [5], in test [6] and in test [7] was “inactive” throughout. Further, the Potency entry in test [10], in test [11], in test [12], in [13], in test [14] and in [15] was “inactive” in each case. Moreover, the Potency entry in test [16], in [17], in test [18] and in [19] was “inactive” each time.

With `NCCCCNCCCN`, the Potency result in test [1], in [4], in test [5], in test [6], in test [11] and in [12] was “inactive” in each case. Further, the Potency entry in [13], in test [14], in test [15] and in test [17] was “inactive” throughout. Also, the Potency was 3.32 µM (active) in test [3], 7.64 µM (active) in test [8], 4.18 µM (active) in test [9] and 23.5 µM (active) in [18].

On to `CC(=O)NC[C@H]1CN(c2ccc(N3CCOCC3)c(F)c2)C(=O)O1`, for which the Potency result in test [1], in test [3], in test [4], in test [5], in test [6] and in test [7] was “inactive” in each case. Also, the Potency result in [9], in test [10], in test [11], in test [12], in test [13] and in test [14] was “inactive” each time. For the same molecule, the Potency result in test [15], in [16], in test [17] and in test [18] was “inactive” throughout.

For `COC(=O)[C@H](Cc1ccccc1)NC(=O)[C@@H](N)CC(=O)O` (H-Asp-Phe-OMe), the Potency result in test [1], in test [3], in test [4], in test [5], in test [6] and in [7] was “inactive” each time. Further, the Potency result in test [8], in [9], in [10], in [11], in [12] and in test [13] was “inactive” each time. The Potency entry in test [14], in test [15], in test [16], in test [17] and in [18] was “inactive” throughout.

Consider `O=C1CCc2ccc(OCCCCN3CCN(c4cccc(Cl)c4Cl)CC3)cc2N1`, for which the Potency in test [1] is 18.8 µM (active); in [13], 6.92 µM (active) and 24.3 µM (active). In addition, the Potency result in [3], in [4], in [5], in test [6], in [8] and in [9] was “inactive” throughout. Also, the Potency entry in test [12], in test [14], in test [15], in test [16], in [17] and in test [18] was “inactive” throughout.

Regarding `CCN(CC)CCOc1ccc(Nc2ncc3cc(-c4c(Cl)cccc4Cl)c(=O)n(C)c3n2)cc1`, the Potency in test [1] was 0.418 µM (active); in test [3] it was 0.105 µM (active); in [4], 6.11 µM (active); in test [5], 1.48 µM (active); in [6] it was 1.18 µM (active); in [7], 0.296 µM (active). For the same molecule, the Potency in [8] is 0.242 µM (active); in test [9], 3.72 µM (active); in test [10], 1.05 µM (active); in test [11], 19.3 µM (active); in [12], 372 nM (active); in test [13], 122 nM (active). The Potency was 743 nM (active) in test [14]; 187 nM (active) in [15]; 1.87 µM (active) in test [18]; 9.27 µM (active) in [19]; 293 nM (active) in [20].
